The results in this text go back to ChEMBL document CHEMBL4513216, “Probing the Open Global Health Chemical Diversity Library for Multistage-Active Starting Points for Next-Generation Antimalarials” (ACS Infect Dis, 2020).

The campaign covered roughly 69,000 compounds. About 8,600 (12%) showed an effect of 50% or more. The list comes from a sample in which strong results are over-represented; it also holds similar structures and randomly drawn compounds.

The test has as its system Plasmodium berghei. Description: Screen against P. berghei liver stage (PbLuc), transformed with Luciferase, at 10uM. The format is functional, HepG2. Particulars: tested at 10 uM.
Regarding `COc1ccc(CC(=O)N2CC[C@@H]3NC(=O)CC[C@@H]32)cc1`, the INHIBITION was determined as -6.46%.
The figure for `Cc1csc(C(C)(C)NCCNS(C)(=O)=O)n1` is -1.75%; for `NC(=O)C(CNC(=O)CCc1ccsc1)Cc1ccc(F)cc1` (stereo not drawn) it is 13.1%.
For `Cc1cc(NCc2ccc(CS(N)(=O)=O)cc2)nc(C)n1` the value was 11.8%.
For `Cc1nccc([C@H]2C[C@@H]3CCN(C(=O)c4c(C)noc4C)C[C@H]3O2)n1` the value was -3.88%; for `CCN1CCC(NC(=O)c2ccc(F)cc2I)CC1`, 2.7%.
`CCC(CO)N(Cc1cccs1)C(=O)Cc1ccncc1` (stereo not drawn): the INHIBITION is 41.4%.
For `O=C(Cc1cn2ccsc2n1)N(Cc1ccco1)CC1CCCO1` (stereo not drawn) the value was 7.21%; for `CC(C)c1noc(OCc2cccc(S(=O)(=O)N(C)C)c2)n1`, 37.8%; for `O=C(Cc1ccccn1)N1CCc2c(O)nc(-c3cnccn3)nc2C1`, 52%.
For `Cc1cnc(N(C)CCCc2cnn(C)c2)nc1N(C)C` the value was -0.996%.
The figure for `Cc1cccc(CN2C[C@@H]3COC[C@]3(CNC(=O)c3ccccc3)C2)n1` is 38.3%.
Regarding `O=S(=O)(c1ccc(-c2cnco2)cc1)N1CCC2(CCCNC2)C1` (stereo not drawn), the INHIBITION is on record as 35.7%.
For `CCOc1ncccc1CNC(=O)c1cccc(C)n1` the value was 38.25%; for `Cc1cc(CN(C)Cc2ncc(-c3cccs3)o2)no1`, 1.84%; for `CS(=O)(=O)NCc1cncc2c1CCN(CC1CCOC1)C2` (stereo not drawn), 53.4%.
For `COc1c(CNCc2ccc(N(C)C)nc2)c(C)nn1C` the value was 11.25%.
As for `CCN(CC1COc2ccccc2O1)C(=O)C1=NN(C)C(=O)CC1` (stereo not drawn), the INHIBITION came to 50.8%.
For `COCc1noc(CN2CC(Cc3ccccc3)CC2=O)n1` (stereo not drawn) the value was -23.3%; for `COc1cc(Cl)c(NC(=O)c2cc3c([nH]c2=O)CCCC3=O)cc1OC`, 43.6%.
The figure for `Cc1cccc(-c2noc(CN3CCC(N4CCNC4=O)CC3)n2)c1` is 41.1%; for `CNc1ncc(CN(C)C(=O)c2cccc(-n3cccn3)c2)cn1` it is 25.8%.
For `c1nc(NCc2cc3n(n2)CCN(C2CCCCC2)C3)c2nc[nH]c2n1` the value was 78.5%; for `N#Cc1ccc(NCC(=O)Nc2ncn(Cc3cccnc3)n2)cc1`, 72.3%; for `Cc1ccc(CN(CC(=O)N2CCOC(C)C2)C2CC2)cc1` (stereo not drawn), -59.4%.
Turning to `O=C(CC1CC1)N1Cc2nccn2CC(Cn2ncccc2=O)C1` (stereo not drawn), the INHIBITION is reported as -13.2%.
For `CCc1cnc(CCNC(C)CC(=O)Nc2cccc(C)c2C)s1` (stereo not drawn), the INHIBITION is given as 15.6%.
The figure for `Cn1ncc2c1CCCN(C(=O)C1CCCC1)C2` is 22.75%; for `CCN(CC)S(=O)(=O)c1cnccc1N1CCN(C(C)C)CC1` it is -26.8%; for `COc1cccc(NC(=O)NCC2CCCN(C3CCOCC3)C2)c1` (stereo not drawn) it is 58.8%.
The figure for `CCN(C)S(=O)(=O)N(CC)Cc1cccc(-c2ccncc2)c1` is 58.3%; for `Cc1nc(C(=O)NS(=O)(=O)c2cccc(C#N)c2)cs1` it is 61.1%.
On to `CNC(=O)C1Cn2ccnc2C2(CCN(Cc3cccc(C)n3)CC2)O1` (stereo not drawn), for which the INHIBITION was 29.6%.
For `O=C(CCOc1ccc(Br)cc1)N1CCN(c2cnccn2)CC1` the value was 43.2%.
For `O=C(c1c[nH]cn1)N1CCC(F)(F)C2(CCN(c3ncccn3)C2)C1` (stereo not drawn) the value was 2.41%; for `Cc1ccc(CN2CCC3(CC2)C(=O)N(CCO)CCN3C)o1`, 18.6%; for `CCOCCCNC(=O)C1(C)CCC(=O)N1c1cc(OC)ccc1OC` (stereo not drawn), 28.3%.
In the case of `COC(=O)c1cccc(C(=O)N2CCN(c3cc(Cl)ccc3C)CC2)n1`, the INHIBITION worked out at 66.4%.
For `Cc1nc2c(c(=O)[nH]1)CN(C(=O)CC[C@@H]1CCCN3CCCC[C@H]13)C2` the value was -1.85%; for `Cn1ncc2c1CN(Cc1ccc(F)cc1)CC2COCC1CC1` (stereo not drawn), 8.67%; for `Cc1ccc(SC2CCCC2)c(C(=O)NCCO)c1`, 90.7%.
For `CC(C)CNC(=O)c1ccc2c(c1)nc1n2CCN(Cc2ccco2)C1`, the INHIBITION is 18.4%.
For `O=S1(=O)NCC2(CCN(c3ncccn3)CC2)COc2ccccc21` the value was -21.2%; for `CC(C)Oc1ccc(C(=O)NCc2ccc3c(c2)CCCN3C)cn1`, 29.2%.
For `Fc1ccc(CN2CCC3(CC2)CN(c2ccccn2)CCO3)cc1` the value was 79.1%; for `CC(C)(C)CC(=O)NCC1CCCS1` (stereo not drawn), 43.4%.
Take `CNS(=O)(=O)c1cccc(C(C)NCc2ccncc2)c1` (stereo not drawn): the INHIBITION is listed as 32.9%.
For the compound `CN(C)C(=O)COC[C@@H]1CC[C@H]2[C@H](CCN2c2ccccn2)O1`, the INHIBITION stood at 11.4%.
`CN1CCCC[C@@H]2[C@H]1[C@@H](c1ccccc1)CCN2S(=O)(=O)N1CCCC1`: the INHIBITION is 61.7%.
For `COCCNC(=O)c1ccoc1CN1c2ccccc2CC1C` (stereo not drawn) the value was 20.9%.
For `O=C(Nc1ccncc1)N(CCO)Cc1ccsc1` the value was -42.2%; for `CCN(C(=O)Nc1cc(C)on1)C(C)c1cccc(O)c1` (stereo not drawn), -2.43%; for `Cc1ncsc1C(=O)N(Cc1ccccn1)C1CC1`, -2.95%.
The figure for `CCOc1ccccc1CN(C)C(C)c1nc(-c2cccnc2)no1` (stereo not drawn) is 24.2%.
In the case of `O=C(Cc1cccs1)N1C[C@H]2CN(CC3CCCO3)CC[C@H]2C1` (stereo partly drawn), the INHIBITION was 30.3%.
The figure for `COc1ccccc1C(C)N1CCN(S(=O)(=O)N(C)C)CC1` (stereo not drawn) is 14.7%; for `COc1ccc(CN2CCc3ncnc(OC(C)C)c3CC2)cc1` it is 56.7%.
For `Cc1cc(C(=O)N2CCn3cc(CN4CCCC4)nc3C2)no1` the value was 13.6%.
For `CC(NC(=O)c1ccnn1C)c1ccc(OCC2CC2)c(F)c1` (stereo not drawn) the value was 68.2%; for `Cc1ccc(-n2ncc3c2CCCC3N)cc1C` (stereo not drawn), 33.7%; for `CN(C)C(=O)CN1CCC2(CCN(Cc3nccs3)CC2)C1=O`, -21.3%.
Turning to `C[C@@H]1CN(Cc2cccnc2)C[C@]12CCN(CCN1CCCC1)C2=O`, the INHIBITION is 37.1%.
As for `CC(NC(=O)NC1CCN(Cc2ccncc2)CC1)c1ccc(F)cc1` (stereo not drawn), the INHIBITION is reported as 75.7%.
As to `Cc1ccc(-c2cc(CNc3ncnc4c3CCNCC4)no2)cc1`, the INHIBITION was 93.1%.
Take `O=C(c1cccs1)N1CCN(Cc2cc(=O)c3ccccc3[nH]2)CC1`: the INHIBITION was 15.4%.
For the compound `COCCC(=O)N1CCCC(c2n[nH]cc2C)C1` (stereo not drawn), the INHIBITION is on record as 36%.
The figure for `Cc1ccc(N2CCC3(CC2)CC(OCC(C)C)C3)nn1` is 31.2%.
For `COCCN(CCOC)C(=O)Nc1cc(C(F)(F)F)c[nH]c1=O` the value was 12.7%.
The figure for `O=C1NC(C(=O)NCc2cccnc2Oc2ccccc2F)CO1` (stereo not drawn) is -12.1%; for `COC(=O)NCC(=O)N1CCCn2nc(CN3CC[C@H](F)C3)cc2C1` it is 59.1%.
Regarding `CS(=O)(=O)CCOCCNc1ccc(C(F)(F)F)cc1C#N`, the INHIBITION was -13.4%.
The figure for `Cc1cccc(-c2ccc3nc(C4CCN(CC5CC5)CC4)nn3c2)c1` is 46.8%; for `COc1cc2nc(C)n(CC(=O)NCCCO)c(=O)c2cc1OC` it is -5.01%; for `CC(=O)NC(=O)C1(CCCc2ccncc2)CCN1` (stereo not drawn) it is 12.3%.
Regarding `Cc1ccc2c(c1)C1(CCN(C(=O)C3CC3)CC1)CC2N1CCOCC1` (stereo not drawn), the INHIBITION is on record as 10.7%.
With `COc1nn(C)c2c1CCCN(C(=O)c1ccc[nH]1)C2`, the INHIBITION is on record as -15.7%.
The figure for `C[C@H]1C[C@H]2CN(C(=O)CCc3ccccc3)CC[C@H]2O1` is -19%.
As for `CC(C)=CCCC1(C)CCC(=O)N(CCc2csc(N)n2)C1` (stereo not drawn), the INHIBITION is 39.3%.
The figure for `CSc1ccccc1NC(=O)C1CN(C(=O)c2ccc3c(c2)OCO3)C1` is 12.7%; for `CS(=O)(=O)N1CC[C@H]2O[C@H](C(=O)NCCc3ccncc3)CC[C@H]21` it is -35.9%.
The figure for `CC(C)NC(=O)N1CCCn2cnc(CN3CCCC3=O)c2C1` is -12.2%; for `Cc1nc(CC(=O)NCCNc2nccc(C(F)(F)F)n2)cs1` it is 22.6%; for `Oc1nc(N2CCOCC2)nc2c1CCN(Cc1ccccc1)CC2` it is 35.2%.
In the case of `CC(C)C1CN(C(=O)c2ccc(Cl)cn2)CCCN1CC1CC1` (stereo not drawn), the INHIBITION is reported as 14.9%.
For `CSCCNC(=O)c1coc(COc2ccc(F)cc2)n1` the value was 49.5%; for `CC(C)c1nc(CN(C)S(=O)(=O)c2cccs2)cs1`, 55.4%.
In the case of `CN(C)CCNc1c(-c2ccccc2)c(=O)c1=O`, the INHIBITION turned out to be -20.1%.
For `CCS(=O)(=O)N1C[C@@H](C(=O)NC(C)C)[C@@]2(Cc3ccccc3C(=O)N2)C1` the value was -8.31%; for `COc1cccc(C2CCN2C(=O)c2cc(C(C)C)on2)c1` (stereo not drawn), 55.5%.
For `Cc1nnc(NCc2ccccc2S(=O)(=O)N(C)C)c(C#N)c1C` the value was 15.92%; for `CC1CCC(NS(=O)(=O)CC(=O)Nc2ccccc2N2CCCC2)CC1` (stereo not drawn), -52.2%; for `O=C(c1cccc(O)c1)N1CCC2(CCN2c2ncccn2)C1` (stereo not drawn), 27.7%.
The figure for `CS(=O)(=O)N1C[C@H]2N(c3ncccn3)CCC[C@@]2(C(=O)NCC2CC2)C1` is 35.8%; for `Cc1nccc([C@@H]2C[C@@H]3CCN(S(=O)(=O)C4CC4)C[C@H]3O2)n1` it is -37.9%; for `Cc1nc2c(c(N3CCCC(OCc4ccccn4)C3)n1)CCNCC2` (stereo not drawn) it is 73%.
For the compound `Cc1nn(C)c2nc(-c3ccccn3)nc(NCCC3CCCN3C)c12` (stereo not drawn), the INHIBITION is 11.2%.
For `CC(C)c1cc(O)nc(C2CCCN2C(=O)C(C)(C)C)n1` (stereo not drawn) the value was 23.2%; for `CCn1nnc(NCc2cc(Br)cc(Br)c2OC)n1`, 61.1%.
The figure for `O=c1[nH]c2c(-c3ccccn3)nsc2c(=O)n1C1CCCCC1` is 9.41%.
The figure for `O=C(NCc1cnc2n1CCN(Cc1nccs1)C2)c1ccno1` is 23.1%.
As to `CCNc1ncc(C(=O)NCc2csc(C)n2)cn1`, the INHIBITION is 35.4%.
For `Cc1cc(CN2CCN(c3ccc4nncn4n3)C(C)C2)on1` (stereo not drawn) the value was 26.5%.
For `CC(C)CN1CCS(=O)(=O)[C@@H]2CCN(S(=O)(=O)C3CC3)CC[C@@H]21` the value was 12.1%; for `CN(C)CCN1CCOCC2(CCCN(C(=O)c3cccc(O)c3)C2)C1` (stereo not drawn), 4.61%; for `CC(=O)N1CCCN(C(=O)c2ccc(=O)n(C)c2)c2ccccc21`, 62.6%.
For `O=C(O)[C@H]1C[C@H](C(=O)NCc2ccncc2)CN(CCC(F)(F)F)C1` the value was -78.5%.
Regarding `CC(=O)N1[C@H](Cn2cncn2)C[C@@H]2CN(C(=O)c3ccoc3)CC[C@@H]21`, the INHIBITION was -22.1%.
For `Cc1ccc2c(n1)N(Cc1cccnc1)CCN(Cc1cnn(C)c1)C2` the value was 30.5%.
